Records with an inconclusive call do not appear. Values without a mark were called inactive. Activity calls are given as the source filed them. The call rests on the fitted dose curve; in most records, active means well fitted cell-killing curve with a large enough effect in the repeat runs (not every such curve was filed as active); inconclusive means weak or mixed curves, or effect the other way; inactive means no such curve, though single readings can be large or run the other way.
Assay: qHTS assay to identify small molecule antagonists of the farnesoid-X-receptor (FXR) signaling pathway - cell viability counter screen (AID 743221); further: nearly all actives have a fitted effect of over 50% in size
Conditions: FXR-bla HEK293T viability, CellTiter-Glo luminescence, 16 h; series mostly up to 62.6 µM; activity change, negative = cytotoxicity: at the top concentration
Description: National Center for Advancing Translational Sciences [NCATS]
NIH Chemical Genomics Center [NCGC]
U.S. Environmental Protection Agency [EPA]
National Institutes of Environmental Health Sciences [NIEHS]
National Toxicology Program [NTP]
U.S. Food and Drug Administration [FDA]
The farnesoid-X-receptor (FXR), a nuclear hormone receptor, is highly expressed in liver, intestine, kidney and adrenal cortex. Natural ligands of FXR are the bile acids (Cholic acid, Chenodeoxy cholic acid etc). FXR is an important regulator of diverse metabolic pathways, including the bile acid homeostasis, lipid and glucose metabolisms. FXR regulates the expression of target genes by binding either as a monomer or as a heterodimer with the retinoid X receptor (RXR). Numerous studies have reported that FXR exerts protective function during cholestasis, diabetes, liver regeneration, and cancer. To identify compounds that inhibit FXR signaling, GeneBLAzer FXR-UAS-bla HEK 293T cell line (Invitrogen, Carlsbad, CA) containing a beta-lactamase reporter gene under the control of a UAS response element was used to screen the Tox21 10K compound library. The cytotoxicity of the Tox21 compound library against the FXR-bla cell line was tested in parallel by measuring the cell viability using CellTiter-Glo assay in the same wells.
Tox21 Assay Protocol Summary:
FXR-bla cells were dispensed at 5000 cells/5uL/well in 1536-well black wall/clear bottom plates using a Multidrop Combi (Thermo Fisher Scientific, Waltham, MA) dispenser. After the assay plates were incubated at 37 C and 5% CO2 for 5 h, 23 nL of compounds dissolved in DMSO, positive controls or DMSO only was transferred to the assay plate by a Pintool station (Kalypsys, San Diego, CA), followed by addition of 1 uL Chenodeoxycholic acid (50 uM, final concentration in the wells). The assay plates were incubated at 37C for 16 h. After 1 uL of LiveBLAzerTM B/G FRET substrate was added using a Bioraptr Flying Reagent Dispenser (FRD) workstation (Beckman Coulter, Indianapolis, IN), the plates were incubated at room temperature for 2 h, and fluorescence intensity was measured by an Envision plate reader (PerkinElmer, Shelton, CT). For cell viability readout that measures cytotoxicity, 4uL/well of CellTiter-Glo reagent was added into the assay plates using a Bioraptr FRD. After 30 min incubation at room temperature, the luminescence intensity in the plates was measured using a ViewLux plate reader (PerkinElmer).
For `CNN`, the “activity change, negative = cytotoxicity” value was -0.316% [at 81.1 µM].
In the case of `O=[N+]([O-])[O-].[Tl+]`, the “activity change, negative = cytotoxicity” value is reported as 0.276% [at 81.1 µM].
In the case of `N#Cc1c2ccccc2cc2ccccc12`, the “activity change, negative = cytotoxicity” value is reported as -28.8%.
In the case of `CC(C)N(C(=O)SC/C(Cl)=C/Cl)C(C)C`, the “activity change, negative = cytotoxicity” value is reported as 3.97% [at 81.1 µM].
For `O=S(=O)(NS(=O)(=O)C(F)(F)F)C(F)(F)F`, the “activity change, negative = cytotoxicity” value was 0.407%.
In the case of `O.O.O.O.O.O.O=S(=O)([O-])[O-].[Ni+2]`, the “activity change, negative = cytotoxicity” value is reported as -0.101%.
In the case of `Cc1cc2c3c(c1)C(c1ccccc1)=N[C@@H](NC(=O)c1ccncc1)C(=O)N3CC2`, the “activity change, negative = cytotoxicity” value is reported as 0.239%.
For `Clc1cc(Cl)c(-c2cc(Cl)c(Cl)cc2Cl)cc1Cl`, the “activity change, negative = cytotoxicity” value was -0.0692%.
For `ClC1=C(Cl)[C@]2(Cl)[C@@H]3[C@H]4C[C@H]([C@@H]5O[C@H]45)[C@@H]3[C@@]1(Cl)C2(Cl)Cl`, the “activity change, negative = cytotoxicity” value was -9.79%.
For `CC1CCCC1`, the “activity change, negative = cytotoxicity” value was 11.1%.
In the case of `CCC1COC(Cn2cncn2)(c2ccc(Cl)cc2Cl)O1` (stereo not given), the “activity change, negative = cytotoxicity” value is reported as 12.8%.
In the case of `CN/C(=N\[N+](=O)[O-])NCc1cnc(Cl)s1`, the “activity change, negative = cytotoxicity” value is reported as -6.88%.
For `CC(=O)O.CC(=O)O.CC(=O)O.CC(=O)O.CC(=O)O.CC(=O)O.CC(=O)O.O.O.[Cr].[Cr].[Cr]`, the “activity change, negative = cytotoxicity” value was -2.25%.
For `CCCN`, the “activity change, negative = cytotoxicity” value was -3.88% [at 81.1 µM].
In the case of `O=C(NC(=O)c1c(F)cccc1F)Nc1ccc(Oc2ccc(C(F)(F)F)cc2Cl)cc1F`, the “activity change, negative = cytotoxicity” value is reported as 14.3%.
With `COc1ccc(Cc2nccc3cc(OC)c(OC)cc23)cc1OC` the “activity change, negative = cytotoxicity” value was 4.35%.
With `COP(=S)(OC)Oc1ccc([N+](=O)[O-])c(C)c1` the “activity change, negative = cytotoxicity” value was -1.93%.
In the case of `Cc1ccccc1OP(=O)(Oc1ccccc1C)Oc1ccccc1C`, the “activity change, negative = cytotoxicity” value is reported as -18.5% [at 81.1 µM].
In the case of `CC(=O)[O-].CC(=O)[O-].[Co+2]`, the “activity change, negative = cytotoxicity” value is reported as 3.88%.
In the case of `CC(C)NCC(O)c1ccccc1Cl` (stereo not given), the “activity change, negative = cytotoxicity” value is reported as 10.7%.
With `CNC(C)(C)Cc1ccccc1` the “activity change, negative = cytotoxicity” value was 5.21%.
With `CC(C)N(C(=O)CCl)c1ccccc1` the “activity change, negative = cytotoxicity” value was 0.85%.
In the case of `CC(C)c1c(CN(C)C(C)Cc2ccccc2)n(C)n(-c2ccccc2)c1=O` (stereo not given), the “activity change, negative = cytotoxicity” value is reported as -9.52%.
For `Oc1cc(Cl)cc(Cl)c1`, the “activity change, negative = cytotoxicity” value was -4.14% [at 81.1 µM].
In the case of `O=C(O)[C@H](O)[C@@H](O)C(=O)O`, the “activity change, negative = cytotoxicity” value is reported as 9.6%.
For `CC(=O)[O][Sn]([c]1ccccc1)([c]1ccccc1)[c]1ccccc1`, the Potency was 138 nM (active).
For `C=C(C)C(=O)[O][Sn]([CH2]CCC)([CH2]CCC)[CH2]CCC`, the Potency was 977 nM (active).
In the case of `CC(C)Br`, the “activity change, negative = cytotoxicity” value is reported as -10.1%.
With `CSC1=N[C@@](C)(c2ccccc2)C(=O)N1Nc1ccccc1` the “activity change, negative = cytotoxicity” value was -17.8%.
In the case of `N#Cc1c[nH]cc1-c1cccc2c1OC(F)(F)O2`, the “activity change, negative = cytotoxicity” value is reported as 1.25%.
For `CNC(=O)O/N=C(\C)C(C)S(C)(=O)=O` (stereo not given), the “activity change, negative = cytotoxicity” value was -12.8% [at 765 µM].
With `CCC(OC(C)=O)C(CC(C)NC)(c1ccccc1)c1ccccc1` (stereo not given) the Potency was 69200 nM (active).
In the case of `COc1cnc(OC)n2nc(NS(=O)(=O)c3c(OCC(F)F)cccc3C(F)(F)F)nc12`, the “activity change, negative = cytotoxicity” value is reported as -3.33%.
With `Oc1cc(Cl)c(Cl)c(Cl)c1Cl` the “activity change, negative = cytotoxicity” value was -34.7%.
With `Cc1ccc(C)c2ccccc12` the “activity change, negative = cytotoxicity” value was 5.53%.
In the case of `[O]=[Cr][O][Cr]=[O]`, the “activity change, negative = cytotoxicity” value is reported as 5.67% [at 81.1 µM].
In the case of `Cc1ccc([N+](=O)[O-])[c]2c1[O][Hg]2`, the Potency is reported as 1190 nM (active).
For `COCCC#N`, the “activity change, negative = cytotoxicity” value was -0.516%.
With `O=C(Nc1ccc(F)cc1F)c1cccnc1Oc1cccc(C(F)(F)F)c1` the “activity change, negative = cytotoxicity” value was 3.21% [at 81.1 µM].
With `C=CC(=C)C` the “activity change, negative = cytotoxicity” value was -5.66%.

Reference: PubChem BioAssay (Tox21)
On the % scale 0 is the no-effect control and ±100 the full control effect; potency means the concentration at half of the fitted maximal effect.
